Data: PubChem BioAssay
Active and inactive are the calls of the source. No rule for the calls is given here.

target: Pantothenate synthetase (Mycobacterium tuberculosis (strain ATCC 25618 / H37Rv)) (UniProt P9WIL5); test: Coupled enzyme confirmation of inhibitors against recombinant Mtb PanC (AID 375); conditions: coupled enzyme assay; at 10 µM, hits give high values;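 also: 0% = full reaction with vehicle and 100% = no enzyme background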
Sequence (P9WIL5 whole entry, looked up): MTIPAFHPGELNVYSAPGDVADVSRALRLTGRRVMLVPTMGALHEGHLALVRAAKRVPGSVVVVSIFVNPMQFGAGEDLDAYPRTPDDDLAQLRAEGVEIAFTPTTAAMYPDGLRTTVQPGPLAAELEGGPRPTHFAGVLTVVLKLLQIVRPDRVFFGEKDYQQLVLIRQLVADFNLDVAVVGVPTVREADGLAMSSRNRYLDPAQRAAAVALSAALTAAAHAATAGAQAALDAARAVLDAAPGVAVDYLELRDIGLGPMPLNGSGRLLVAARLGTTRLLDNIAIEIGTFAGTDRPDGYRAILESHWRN

SMILES | inhibition
CC(=O)[C@@]1(O)CC[C@H]2[C@@H]3CCC4=CC(=O)CC[C@]4(C)[C@H]3[C@@H](O)C[C@@]21C | 0% (inactive)
COc1ccc(C(=O)Nc2nncs2)c(OC)c1 | 3% (inactive)
Cc1c(C(=O)Nc2cnccn2)oc2ccccc12 | 1% (inactive)
Cc1ccc(-n2c(Cn3cnc4ccccc43)nnc2SCC(=O)O)cc1 | 0% (inactive)
Cc1ccc2c(c1)-c1c(cnn1CC(=O)Nc1ccccc1N1CCN(C)CC1)CO2 | 0% (inactive)
N#Cc1c(-c2ccccc2)nc(N2CCCCCC2)[nH]c1=O | 0% (inactive)
COc1ccc(CNC(=O)C(c2ccco2)N(Cc2cccs2)C(=O)Cc2cccs2)cc1 (centres undefined) | 0% (inactive)
O=C(Cn1ncc2c(=O)oc3ccccc3c21)NCCCN1CCCC1=O | 0% (inactive)
O=C(CSCCSCC(=O)c1ccco1)c1ccco1 | 0% (inactive)
COc1ccc(C(NC(=O)C(C)(C)C)NC(=O)C(C)(C)C)cc1 | 0% (inactive)
COc1ccc(C2C(C(C)=O)=C(O)C(=O)N2C)c(OC)c1 (centres undefined) | 0% (inactive)
CC1CCc2nn(CC(=O)NCCN3CCCCC3C)cc2C1 (centres undefined) | 0% (inactive)
C=CCSc1nnc2n(CCc3ccccc3)c(=O)c3c4c(sc3n12)COC(C)(C)C4 | 0% (inactive)
O=S(=O)(NCc1ccc(Cl)cc1)c1cnc[nH]1 | 0% (inactive)
CC12CN3CC(C)(CN(C1)C3c1ccc(Br)cc1)C2 (centres undefined) | 0% (inactive)
O=C(Nc1cccnc1)c1cccc(NC(=O)c2ccco2)c1 | 0% (inactive)
O=C(NCC1CCCO1)C1CCN(S(=O)(=O)c2cccc3cccnc23)CC1 (centres undefined) | 0% (inactive)
Cc1ccc(-c2nnn(CC(=O)N(Cc3cccs3)C(C(=O)NC(C)(C)C)c3ccc(C)o3)n2)o1 (centres undefined) | 0% (inactive)
CCOC(=O)c1c(C)n(C)c2ccc(O)c(S(=O)(=O)c3ccccc3)c12 | 9% (inactive)
COc1ccccc1-n1c(C)nnc1SCC(N)=O | 0% (inactive)

SMILES | inhibition
Cc1nc2ccccn2c1P(=O)(N1CCCCC1)N1CCCCC1 | 4% (inactive)
COc1ccc(N2CCN(C(=O)CSc3ncnc4c3cnn4-c3ccccc3C)CC2)cc1 | 0% (inactive)
COC(=O)c1ccccc1NC(=O)CSc1nc2c(c(=O)n(C)c(=O)n2C)n1C | 3% (inactive)
COC(=O)CCC(=O)Nc1cccc(Br)c1 | 0% (inactive)
CCCN(CCC)C(=O)C1CCN(c2cc(C)nc3c(-c4ccc(OC)c(OC)c4)c(C)nn23)CC1 | 0% (inactive)
O=C(NC1CCCC1)c1ccc(S(=O)(=O)N2CCCC2)cc1 | 0% (inactive)
CC1CCN(CCC(=O)Nc2ccc(Br)cc2)CC1 | 0% (inactive)
O=c1c2ccccc2cnn1-c1nc2ccccc2s1 | 0% (inactive)
COc1ccc(CN(C(=O)c2oc3ccccc3c2C)C2CCS(=O)(=O)C2)cc1 (centres undefined) | 0% (inactive)
O=C(Nc1nc(-c2ccncc2)cs1)C1COc2ccccc2O1 (centres undefined) | 0% (inactive)
COc1ccc(CCNC(=O)c2ccc(N3CCCC3=O)cc2)cc1OC | 0% (inactive)
CC(C)(C)c1ccc(C(=O)Nc2cnccn2)cc1 | 2% (inactive)
CC(=O)Nc1c(O)nc(SCC(=O)Nc2nnc(CC(C)C)s2)[nH]c1=O | 9% (inactive)
CC(C)CN(CC(C)C)C(=O)CS(=O)(=O)Cc1ccccc1 | 0% (inactive)
COc1ccccc1N(CC(=O)NCc1ccccc1)S(C)(=O)=O | 0% (inactive)
COc1cccc(NC(=O)N2CCC(N3CCCCC3)CC2)c1 | 0% (inactive)
Clc1cc2c(c(Cn3cnc4ccccc43)c1)OCOC2 | 0% (inactive)
COCCN(C(=O)c1csnn1)C(C(=O)NC1CCCCC1)c1cccs1 (centres undefined) | 2% (inactive)
CCOC(=O)c1cccc(NC(=O)CCn2nnc3ccccc32)c1 | 0% (inactive)
